The entries come from a sample that favours hits as a whole.
HT1080-NT tox: qHTS for induction of synthetic lethality in tumor cells producing 2HG: qHTS for the HT-1080-NT fibrosarcoma cell line | HT-1080-NT fibrosarcoma viability, CellTiter-Glo ATP luminescence, 48 h | Potency, µM (series often up to 46.1 µM), for the others: top-dose activity, negative = less viability, most hits filed as cytotoxic | 360,000 compounds, 1.6% hits | AID 686970, 2013;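 note: NT is the 2HG producing partner of a matched IDH1 knockdown line; potency is the fitted concentration of half-maximal effect; 0% = DMSO-treated cells and -100% = media-only wells without cells; nearly all actives have a fitted effect of over 55% in size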
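A 48-hour cytotoxicity screen used HT-1080-NT cells plated 2 hours before compound delivery. ATP-based CellTiter-Glo luminescence measured viability, normalized to DMSO and no-cell controls.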
12-LOX inh: Primary qHTS assay for inhibitors of human arachidonate 12S-lipoxygenase (ALOX12): Round 2. 580,000 compounds, 1.1% hits. purified 12hLO, xylenol orange hydroperoxide absorbance. Potency, µM (series often up to 108 µM), without a hit: at the highest dose activity change, negative = inhibition, actives largely listed as inhibitors; note: potency is the fitted concentration of half-maximal effect
Target sequence (P18054 whole entry, looked up): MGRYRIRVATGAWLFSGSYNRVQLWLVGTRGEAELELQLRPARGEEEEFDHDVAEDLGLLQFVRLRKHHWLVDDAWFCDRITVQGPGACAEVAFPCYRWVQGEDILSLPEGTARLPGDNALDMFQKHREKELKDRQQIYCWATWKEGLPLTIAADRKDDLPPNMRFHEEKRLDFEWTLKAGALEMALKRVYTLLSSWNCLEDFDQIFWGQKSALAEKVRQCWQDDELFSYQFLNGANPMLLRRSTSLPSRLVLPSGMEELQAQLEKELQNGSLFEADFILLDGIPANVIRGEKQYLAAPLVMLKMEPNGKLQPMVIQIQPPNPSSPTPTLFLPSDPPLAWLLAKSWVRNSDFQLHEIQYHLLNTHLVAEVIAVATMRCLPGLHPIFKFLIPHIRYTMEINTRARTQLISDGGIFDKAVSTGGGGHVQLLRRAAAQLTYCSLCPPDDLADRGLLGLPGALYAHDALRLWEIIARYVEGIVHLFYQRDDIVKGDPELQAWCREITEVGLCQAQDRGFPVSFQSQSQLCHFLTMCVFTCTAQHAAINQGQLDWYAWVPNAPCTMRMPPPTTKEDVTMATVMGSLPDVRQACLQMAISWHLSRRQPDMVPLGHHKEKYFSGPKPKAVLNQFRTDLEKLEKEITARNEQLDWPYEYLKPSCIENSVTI
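Hydroperoxide product was detected by ferrous iron/xylenol orange as the 573 to 405 nm absorbance ratio. Arachidonic acid at 40 uM (final) was turned over for 30 min at room temperature by 150 nM human 12hLO, pH 7.0 Hepes buffer, after 15 min compound preincubation.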
TDP1 cell noCPT: qHTS for Inhibitors of human tyrosyl-DNA phosphodiesterase 1 (TDP1): qHTS in cells in absence of CPT; DT40 Tdp1-/- hTDP1 cells, no CPT, ATP luminescence, 48 h; AID 686978, 2013; Potency, µM (series often up to 46.2 µM), inactives show top-dose activity change, negative = growth inhibition, usual class: inhibitors; 420,000 compounds, 15% hits; note: potency is the fitted concentration of half-maximal effect; nearly all actives have a fitted effect of over 55% in size
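Seeded 400 DT40-hTDP1 cells/well (vehicle DMSO, no 20 nM CPT); pinned compounds; ≥48 hr at 37 °C; CellTiter-Glo luminescence as viability measure.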
HT1080 IDH1KD tx: qHTS for induction of synthetic lethality in tumor cells producing 2HG: qHTS for the HT-1080-IDH1KD cell line; HT-1080 IDH1 knockdown viability, ATP luminescence, 48 h; Potency, µM (doses to about 46.1 µM), for inactives: at the top dose activity, negative = toxicity, usual class: cytotoxic; 360,000 compounds, 2% hits; AID 686971, 2013;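 note: potency is the fitted concentration of half-maximal effect; 0% = DMSO wells and -100% = cell-free medium wells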
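In this qHTS, HT-1080 cells depleted of IDH1 are exposed for 48 h at 37 °C to compound titrations. Toxicity is scored from CellTiter-Glo luminescence, with DMSO as full viability and medium alone as none.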
IL-1B inflam inh: qHTS for Inhibitors of Inflammasome Signaling: IL-1-beta AlphaLISA Primary Screen; THP-1 LPS/ATP IL-1B secretion, AlphaLISA, 16 h; stronger effect = lower value; activity change, % at 57.5 µM; 360,000 compounds, 4.7% hits; AID 743279, 2014; in the data active = activity change below about -50%; inconclusive = mostly about -30% to -49%
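Secreted IL-1B measured by AlphaLISA bead assay after 16 h compound exposure of THP-1 cells; compounds (final up to 57.5 uM) added 1 h before LPS (250 ng/mL) and ATP (1.25 mM) stimulation; lower signal means less secretion.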
DT40 TDP1 CPT: qHTS for Inhibitors of human tyrosyl-DNA phosphodiesterase 1 (TDP1): qHTS in cells in presence of CPT. chicken DT40 Tdp1-/-;hTDP1 cells + 20 nM CPT, ATP luminescence, 48 h. Potency, µM (series often up to 46.2 µM), for inactives: at the top dose activity change, negative = growth inhibition, usual class: inhibitors. 420,000 compounds, 12% hits; note: potency is the fitted concentration of half-maximal effect; nearly all actives have a fitted effect of over 55% in size
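Chicken DT40 Tdp1-/- cells stably complemented with human TDP1 were seeded at 400 cells/well in medium containing 20 nM camptothecin, exposed to pin-transferred compounds, and grown at 37 °C for at least 48 hr. Viability was read as ATP luminescence.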
* marks the source's active call; other numbers are inactive results; [ ] = remark or other dose. Unless noted, calls come from the whole dose curve; as a rule, active = well fitted curve in the direction sought with a large enough effect; inconclusive = small, poorly fitted or top-dose-only effect, or another doubt; inactive = no such curve, though single readings can be large; an effect the other way counts as inactive or inconclusive. Unless noted, % is set by controls: 0 for no effect and ±100 for the full control effect.

What do the screens show for `CCOCCCNC(=O)c1c(-c2ccccc2)noc1C`?
HT1080-NT tox: 7%; 12-LOX inh: -5%; TDP1 cell noCPT: 1%; HT1080 IDH1KD tx: 3%; IL-1B inflam inh: 0; DT40 TDP1 CPT: -3%

Results for CCN1CC(c2ccccc2)CC2(CCN(C(=O)CCn3cccn3)CC2)C1 (stereo not given) ?
12-LOX inh: 7%

How did Fc1ccc(C(c2nnc(-c3ccccc3)o2)N2CCN(c3ccccc3)CC2)c(Cl)c1 (stereo not given) do in these assays?
12-LOX inh: -14%; TDP1 cell noCPT: 21µM*; DT40 TDP1 CPT: inconclusive

Results for Cc1ccc(CN2CCSc3ccc(C(=O)NC4CCN(Cc5ccccc5)CC4)cc32)cc1 ?
HT1080-NT tox: -1%; 12-LOX inh: -2%; TDP1 cell noCPT: 8.2µM*; HT1080 IDH1KD tx: -1%; IL-1B inflam inh: -82*; DT40 TDP1 CPT: 7.3µM*

How did CC(NC(=O)/C(=C/c1ccccc1)NC(=O)c1ccc(Br)o1)C(=O)O (stereo not given) do in these assays?
12-LOX inh: -52%

How did CCCNC(=O)C(=O)Nc1ccc2c(c1)N(S(=O)(=O)c1cccs1)CCC2 do in these assays?
HT1080-NT tox: inconclusive; 12-LOX inh: -3%; TDP1 cell noCPT: 23µM*; HT1080 IDH1KD tx: inconclusive; IL-1B inflam inh: 20; DT40 TDP1 CPT: 15µM*

What do the screens show for `Cc1nn(C)cc1C(=O)N1C[C@@H](CO)[C@H](c2ccncc2)C1`?
12-LOX inh: 50µM*

Results for COc1ccc(CNC(=O)CCCN2C(=O)CSc3c2c(C)nn3-c2ccccc2)c(OC)c1 ?
12-LOX inh: inconclusive; TDP1 cell noCPT: 16µM*; DT40 TDP1 CPT: inconclusive

What do the screens show for `CN1CCN(C(=O)[C@H]2C[C@H](C(=O)O)CN(C(=O)c3ncccc3O)C2)CC1`?
12-LOX inh: 4%

What do the screens show for `O=C(C(Sc1nc2cc(S(=O)(=O)N3CCCCC3)ccc2o1)c1ccccc1)N1CCCCC1` (stereo not given)?
12-LOX inh: 7%

How did CCCS(=O)(=O)N1CC(N(C)Cc2cccnc2)C1 do in these assays?
12-LOX inh: 24%

Results for Cc1ccc(NC(=O)CN2C(=O)NC3(CCCCC3)C2=O)cc1Cl ?
12-LOX inh: 17%

How did O=C(Nc1c(-c2ccccc2)[nH][nH]c1=O)c1ccc(Br)cc1 do in these assays?
HT1080-NT tox: 12%; 12-LOX inh: inconclusive; TDP1 cell noCPT: 5%; HT1080 IDH1KD tx: 10%; IL-1B inflam inh: 12; DT40 TDP1 CPT: -11%

What do the screens show for `CC1CC(C)CN(C(=O)COC(=O)CNS(=O)(=O)/C=C/c2ccccc2)C1` (stereo not given)?
HT1080-NT tox: -2%; 12-LOX inh: 59%; TDP1 cell noCPT: -5%; HT1080 IDH1KD tx: 0%; IL-1B inflam inh: -13; DT40 TDP1 CPT: -2%

How did COCCCNCCCOc1ccc(C(C)(C)c2ccccc2)cc1 do in these assays?
HT1080-NT tox: -9%; 12-LOX inh: inconclusive; TDP1 cell noCPT: 18µM*; HT1080 IDH1KD tx: 4%; IL-1B inflam inh: inconclusive; DT40 TDP1 CPT: inconclusive

How did CCOC(=O)C1(C)CCCN(C(=O)CCc2ccccc2)C1 (stereo not given) do in these assays?
HT1080-NT tox: 4%; 12-LOX inh: -1%; TDP1 cell noCPT: -11%; HT1080 IDH1KD tx: -1%; IL-1B inflam inh: 4; DT40 TDP1 CPT: 6%

What do the screens show for `CCN(CC)CCN(C(=O)c1ccc(C(=O)c2ccccc2)cc1)c1nc2c(OC)cccc2s1`?
HT1080-NT tox: -18%; 12-LOX inh: inactive; TDP1 cell noCPT: -23%; HT1080 IDH1KD tx: -13%; IL-1B inflam inh: -66*; DT40 TDP1 CPT: inconclusive

Results for O=C(COC(=O)c1cccnc1SCC(=O)NCc1ccccc1)NCc1ccccc1 ?
HT1080-NT tox: -12%; 12-LOX inh: -2%; TDP1 cell noCPT: inconclusive; HT1080 IDH1KD tx: inconclusive; IL-1B inflam inh: 7; DT40 TDP1 CPT: 23µM*

Results for Fc1cc(F)cc(-c2oncc2-c2nnnn2-c2ccccc2)c1 ?
HT1080-NT tox: -7%; 12-LOX inh: -6%; TDP1 cell noCPT: 6%; HT1080 IDH1KD tx: 1%; IL-1B inflam inh: 18; DT40 TDP1 CPT: -13%

Results for Cc1cnc(CNc2nc(-c3ccc4c(c3)OCO4)nc3ccccc23)cn1 ?
12-LOX inh: -30%; TDP1 cell noCPT: -19%; DT40 TDP1 CPT: -20%

How did O=C(Cc1ccc(S(=O)(=O)N2CCCCC2)cc1)NCc1ccc(Cl)cc1 do in these assays?
HT1080-NT tox: -2%[9.24 µM]; 12-LOX inh: 8%; TDP1 cell noCPT: -24%; HT1080 IDH1KD tx: -8%; IL-1B inflam inh: 0; DT40 TDP1 CPT: 29µM*

How did CC(C)NC(=O)C[C@@H]1C[C@H]2O[C@H](CNCc3ccncc3F)[C@@H](O)[C@H]2O1 do in these assays?
12-LOX inh: 38%[176 µM]

Results for CC(=O)Nc1ccc(/C=C2\CCc3ccccc3C2=O)cc1 ?
HT1080-NT tox: 23µM*; 12-LOX inh: inconclusive; TDP1 cell noCPT: -25%; HT1080 IDH1KD tx: inconclusive; IL-1B inflam inh: -96*; DT40 TDP1 CPT: 15%

Results for COc1cc2ncc(C(=O)c3ccccc3)c(N3CCN(Cc4ccccc4)CC3)c2cc1OC ?
HT1080-NT tox: inconclusive; 12-LOX inh: 11%; TDP1 cell noCPT: 18µM*; HT1080 IDH1KD tx: -30%; IL-1B inflam inh: -77*; DT40 TDP1 CPT: inconclusive

What do the screens show for `O=C(Cc1ccc(Br)cc1)NCc1nnc2ccc(-c3ccc(F)cc3)nn12`?
12-LOX inh: 45%

Results for O=C(c1ccccc1)N(Cc1cccnc1)Cc1cc2ccccc2[nH]c1=O ?
12-LOX inh: 46%

High-throughput results as filed in PubChem.
